{
  "source": "PubChem BioAssay",
  "note": "For part of these data: Potency and affinity values are given separately. The source made the active and inactive calls. A call without a number means that no potency is given here. Unless noted, the rule behind the calls is not given here.",
  "data": [
    {"test_system": "not listed separately", "assay": "inhibition of 3D7 malaria parasite growth – strain 3D7 (AID 2306)", "settings": "P. falciparum 3D7 erythrocytic growth, LDH absorbance, 72 h; at 2 µM; hits give high values", "values": [
      {"smiles": "CC(=O)Nc1ccc(C(=O)Nc2cccc(-c3csc(-c4nc5ccccc5[nH]4)c3)c2)cn1", "growth inhibition": "101% (active)"},
      {"smiles": "c1nc2nc3c(c(Nc4ccc5c(c4)CCC5)n2n1)CCC3", "growth inhibition": "87% (active)"},
      {"smiles": "Cc1cc(N)c2cc(NC(=O)c3cc(C(F)(F)F)cc(C(F)(F)F)c3)ccc2n1", "growth inhibition": "102% (active)"},
      {"smiles": "Oc1cc2c(cc1CN1CCN(Cc3ccccc3F)CC1)CCC2", "growth inhibition": "98% (active)"},
      {"smiles": "COc1ccc(Cc2c(C)nc3nc(N)nc(N)c3c2C)cc1", "growth inhibition": "93% (active)"},
      {"smiles": "COCCn1c(-c2nc(-c3ccc(F)cc3)cnc2N)nc2ccccc21", "growth inhibition": "98% (active)"},
      {"smiles": "Cc1[nH]c(C)c(-c2ccc(OCCOc3ccc(C(F)(F)F)cn3)cc2)c(=O)c1Br", "growth inhibition": "97% (active)"},
      {"smiles": "COc1cccc(OC)c1C(=O)Nc1cccc(-c2nn3ccccc3c2-c2ccnc(Nc3cccc(F)c3)n2)c1", "growth inhibition": "95% (active)"},
      {"smiles": "Cc1cnc2ccc(NS(=O)(=O)c3ccc4c(Cl)cccc4c3)cc2c1N1CCNCC1", "growth inhibition": "101% (active)"},
      {"smiles": "Cc1c(S(=O)(=O)Nc2cccc(CCN3CCCCC3CCN3CCCC3)c2)sc2ccc(Cl)cc12", "note": "(stereo not drawn)", "growth inhibition": "93% (active)"},
      {"smiles": "COc1cccc(Cc2c(C)nc3nc(N)nc(N)c3c2C)c1", "growth inhibition": "95% (active)"},
      {"smiles": "COc1ccc(-c2cccc(NC(=O)c3cccc(Cl)c3)c2)cc1CN(C)CCN(C)C", "growth inhibition": "101% (active)"},
      {"smiles": "O=C(/C=C/c1ccc(Cl)c(Cl)c1)NCCCCCN1CCC(CCNC(=O)C2(c3ccc(Cl)cc3)CC2)CC1", "growth inhibition": "91% (active)"},
      {"smiles": "O=C(C=Cc1ccc(Cl)c(Cl)c1)NCCCCCN1CCC(CCCNC(=O)[C@@H]2C[C@H]2c2ccccc2)CC1", "growth inhibition": "95% (active)"},
      {"smiles": "N#Cc1cccc(C(=O)Nc2cccc(-c3ccc(CN4CCCC4)cc3)c2)c1", "growth inhibition": "98% (active)"},
      {"smiles": "CN1CCN(c2nsc3ccc(-c4ccc(NC(=O)Nc5cc(C(F)(F)F)ccc5F)cc4)cc23)CC1", "growth inhibition": "99% (active)"},
      {"smiles": "NC(=O)c1ccsc1NC(=O)CNC(c1ccc(F)cc1)c1cccs1", "note": "(stereo not drawn)", "growth inhibition": "92% (active)"},
      {"smiles": "CC(C)Nc1nc(NCCc2cnc[nH]2)nc(Nc2ccc(Oc3ccccc3)cc2)n1", "growth inhibition": "95% (active)"},
      {"smiles": "c1ccc(-c2cc(NCCCCNc3cc(-c4ccccc4)nc4ccccc34)c3ccccc3n2)cc1", "growth inhibition": "102% (active)"},
      {"smiles": "CCOC(=O)c1c(C)n(-c2ccccc2)c2ccc(O)cc12", "growth inhibition": "101% (active)"},
      {"smiles": "CC(C)Nc1nc(NCCc2cnc[nH]2)nc(NCc2cccc3ccccc23)n1", "growth inhibition": "90% (active)"},
      {"smiles": "CCc1cn2c3c(cc(C(=O)N[C@@H](Cc4ccccc4)[C@H](O)CNC4CC4)cc13)N(CC)S(=O)(=O)CC2", "growth inhibition": "98% (active)"},
      {"smiles": "Fc1ccc2nc(-c3ccc(-c4ccc(CNCCc5cccnc5)cc4)s3)[nH]c2c1", "growth inhibition": "100% (active)"},
      {"smiles": "COc1cc(Cc2cnc(N)nc2N)cc(OC)c1OCCCCC(=O)O", "growth inhibition": "88% (active)"},
      {"smiles": "O=C(N[C@H]1CCN(Cc2ccc(OC3CCN(Cc4ccccc4)CC3)c(Br)c2)C1)c1ccc(Cl)c(Cl)c1", "growth inhibition": "100% (active)"},
      {"smiles": "O=C(NCC1CCN(C/C=C/c2ccccc2)CC1)Nc1ccc(Oc2ccccc2)cc1", "growth inhibition": "83% (active)"},
      {"smiles": "COc1cccc2cc(C(=O)N[C@@H](CC(C)C)C(=O)N[C@H](/C=N/N(C)C(=O)OC(C)(C)C)CC(=O)OC(C)(C)C)oc12", "growth inhibition": "87% (active)"},
      {"smiles": "CN1CCC(c2cc3c(cc2Br)CCN3C(=O)Nc2ccc(-c3ccncc3)c(Cl)c2)CC1", "growth inhibition": "91% (active)"},
      {"smiles": "Cc1[nH]nc2cc(Nc3ccnc(Nc4ccc(CN5CCOCC5)cc4)n3)ccc12", "growth inhibition": "97% (active)"},
      {"smiles": "CCC(C)NC(=O)CN1CN(c2ccccc2)C2(CCN(C(=O)c3ccc(C(C)(C)C)cc3)CC2)C1=O", "note": "(stereo not drawn)", "growth inhibition": "101% (active)"},
      {"smiles": "c1ccc(-c2nc(Nc3nc4ccccc4[nH]3)[nH]c2-c2ccccc2)cc1", "growth inhibition": "96% (active)"},
      {"smiles": "Cc1ccc2c(c1[N+](=O)[O-])N=NCC2Oc1ccccc1", "note": "(stereo not drawn)", "growth inhibition": "91% (active)"},
      {"smiles": "COc1ccc(-c2cnc3[nH]cc(-c4ccc(C(=O)O)cc4)c3c2)cn1", "growth inhibition": "95% (active)"},
      {"smiles": "c1ccc(CCNCc2ccc(-c3cccc(-c4nc5ccccc5[nH]4)c3)cc2)nc1", "growth inhibition": "100% (active)"},
      {"smiles": "O=C(Nc1ccc(-c2cccc(-c3nc4ccccc4[nH]3)c2)cc1)Nc1ccsc1", "growth inhibition": "101% (active)"},
      {"smiles": "COc1ccc2ncc(C#N)c(CCN3C[C@H](CNCc4ccccc4)[C@H](O)C3)c2n1", "growth inhibition": "91% (active)"},
      {"smiles": "Oc1ccc2c(CNCCc3ccccc3)c(O)ccc2c1CNCCc1ccccc1", "growth inhibition": "99% (active)"},
      {"smiles": "NC1=NC(c2ccccc2)N(OCc2ccccc2)C(N)=N1", "note": "(stereo not drawn)", "growth inhibition": "96% (active)"},
      {"smiles": "O=C(Nc1ccc2c(c1)CCN2C1CCN(Cc2ccc(F)cc2Cl)C1)c1ccco1", "note": "(stereo not drawn)", "growth inhibition": "97% (active)"}
    ]},
    {"molecular_target": "Calcium-dependent protein kinase 1 (Plasmodium falciparum (isolate 3D7)) (UniProt P62344)", "sequence (P62344 whole entry, looked up)": "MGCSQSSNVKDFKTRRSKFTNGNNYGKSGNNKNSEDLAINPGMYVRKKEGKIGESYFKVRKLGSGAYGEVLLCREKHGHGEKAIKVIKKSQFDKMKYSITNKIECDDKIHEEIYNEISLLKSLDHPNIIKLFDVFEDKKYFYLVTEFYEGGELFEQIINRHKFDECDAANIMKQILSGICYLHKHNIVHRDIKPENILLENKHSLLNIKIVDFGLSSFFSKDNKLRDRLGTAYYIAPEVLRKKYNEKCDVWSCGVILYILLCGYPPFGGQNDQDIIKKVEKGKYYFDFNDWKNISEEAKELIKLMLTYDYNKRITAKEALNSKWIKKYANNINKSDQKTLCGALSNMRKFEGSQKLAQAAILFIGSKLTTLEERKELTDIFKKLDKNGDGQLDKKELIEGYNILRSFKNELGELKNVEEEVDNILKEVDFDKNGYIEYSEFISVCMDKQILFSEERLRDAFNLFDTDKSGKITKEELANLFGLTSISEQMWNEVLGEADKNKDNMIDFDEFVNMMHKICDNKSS", "assay": "PfCDPK1 kinase inhibitors, biochemical, TCAMS library (AID 1159585; cut-off not given, nearly all actives have IC50 up to about 0.98 µM;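 note: inhibitors leave more ATP so luminescence rises with inhibition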)", "settings": "recombinant PfCDPK1, Kinase-Glo ATP depletion luminescence", "values": [
      {"smiles": "CC(=O)Nc1ccc(C(=O)Nc2cccc(-c3csc(-c4nc5ccccc5[nH]4)c3)c2)cn1", "outcome": "inactive"},
      {"smiles": "c1nc2nc3c(c(Nc4ccc5c(c4)CCC5)n2n1)CCC3", "outcome": "inactive"},
      {"smiles": "Cc1cc(N)c2cc(NC(=O)c3cc(C(F)(F)F)cc(C(F)(F)F)c3)ccc2n1", "outcome": "inactive"},
      {"smiles": "Oc1cc2c(cc1CN1CCN(Cc3ccccc3F)CC1)CCC2", "outcome": "inactive"},
      {"smiles": "COc1ccc(Cc2c(C)nc3nc(N)nc(N)c3c2C)cc1", "outcome": "inactive"},
      {"smiles": "COCCn1c(-c2nc(-c3ccc(F)cc3)cnc2N)nc2ccccc21", "outcome": "inactive"},
      {"smiles": "Cc1[nH]c(C)c(-c2ccc(OCCOc3ccc(C(F)(F)F)cn3)cc2)c(=O)c1Br", "outcome": "inactive"},
      {"smiles": "COc1cccc(OC)c1C(=O)Nc1cccc(-c2nn3ccccc3c2-c2ccnc(Nc3cccc(F)c3)n2)c1", "outcome": "inactive"},
      {"smiles": "Cc1cnc2ccc(NS(=O)(=O)c3ccc4c(Cl)cccc4c3)cc2c1N1CCNCC1", "outcome": "inactive"},
      {"smiles": "Cc1c(S(=O)(=O)Nc2cccc(CCN3CCCCC3CCN3CCCC3)c2)sc2ccc(Cl)cc12", "note": "(stereo not drawn)", "outcome": "inactive"},
      {"smiles": "COc1cccc(Cc2c(C)nc3nc(N)nc(N)c3c2C)c1", "outcome": "inactive"},
      {"smiles": "COc1ccc(-c2cccc(NC(=O)c3cccc(Cl)c3)c2)cc1CN(C)CCN(C)C", "outcome": "inactive"},
      {"smiles": "O=C(/C=C/c1ccc(Cl)c(Cl)c1)NCCCCCN1CCC(CCNC(=O)C2(c3ccc(Cl)cc3)CC2)CC1", "outcome": "inactive"},
      {"smiles": "O=C(C=Cc1ccc(Cl)c(Cl)c1)NCCCCCN1CCC(CCCNC(=O)[C@@H]2C[C@H]2c2ccccc2)CC1", "outcome": "inactive"},
      {"smiles": "N#Cc1cccc(C(=O)Nc2cccc(-c3ccc(CN4CCCC4)cc3)c2)c1", "outcome": "inactive"},
      {"smiles": "CN1CCN(c2nsc3ccc(-c4ccc(NC(=O)Nc5cc(C(F)(F)F)ccc5F)cc4)cc23)CC1", "outcome": "inactive"},
      {"smiles": "NC(=O)c1ccsc1NC(=O)CNC(c1ccc(F)cc1)c1cccs1", "note": "(stereo not drawn)", "outcome": "inactive"},
      {"smiles": "CC(C)Nc1nc(NCCc2cnc[nH]2)nc(Nc2ccc(Oc3ccccc3)cc2)n1", "outcome": "inactive"},
      {"smiles": "c1ccc(-c2cc(NCCCCNc3cc(-c4ccccc4)nc4ccccc34)c3ccccc3n2)cc1", "outcome": "inactive"},
      {"smiles": "CCOC(=O)c1c(C)n(-c2ccccc2)c2ccc(O)cc12", "outcome": "inactive"},
      {"smiles": "CC(C)Nc1nc(NCCc2cnc[nH]2)nc(NCc2cccc3ccccc23)n1", "outcome": "inactive"},
      {"smiles": "CCc1cn2c3c(cc(C(=O)N[C@@H](Cc4ccccc4)[C@H](O)CNC4CC4)cc13)N(CC)S(=O)(=O)CC2", "outcome": "inactive"},
      {"smiles": "Fc1ccc2nc(-c3ccc(-c4ccc(CNCCc5cccnc5)cc4)s3)[nH]c2c1", "outcome": "inactive"},
      {"smiles": "COc1cc(Cc2cnc(N)nc2N)cc(OC)c1OCCCCC(=O)O", "outcome": "inactive"},
      {"smiles": "O=C(N[C@H]1CCN(Cc2ccc(OC3CCN(Cc4ccccc4)CC3)c(Br)c2)C1)c1ccc(Cl)c(Cl)c1", "outcome": "inactive"},
      {"smiles": "O=C(NCC1CCN(C/C=C/c2ccccc2)CC1)Nc1ccc(Oc2ccccc2)cc1", "outcome": "inactive"},
      {"smiles": "COc1cccc2cc(C(=O)N[C@@H](CC(C)C)C(=O)N[C@H](/C=N/N(C)C(=O)OC(C)(C)C)CC(=O)OC(C)(C)C)oc12", "outcome": "inactive"},
      {"smiles": "CN1CCC(c2cc3c(cc2Br)CCN3C(=O)Nc2ccc(-c3ccncc3)c(Cl)c2)CC1", "outcome": "inactive"},
      {"smiles": "Cc1[nH]nc2cc(Nc3ccnc(Nc4ccc(CN5CCOCC5)cc4)n3)ccc12", "outcome": "inactive"},
      {"smiles": "CCC(C)NC(=O)CN1CN(c2ccccc2)C2(CCN(C(=O)c3ccc(C(C)(C)C)cc3)CC2)C1=O", "note": "(stereo not drawn)", "outcome": "inactive"},
      {"smiles": "c1ccc(-c2nc(Nc3nc4ccccc4[nH]3)[nH]c2-c2ccccc2)cc1", "outcome": "inactive"},
      {"smiles": "Cc1ccc2c(c1[N+](=O)[O-])N=NCC2Oc1ccccc1", "note": "(stereo not drawn)", "outcome": "inactive"},
      {"smiles": "COc1ccc(-c2cnc3[nH]cc(-c4ccc(C(=O)O)cc4)c3c2)cn1", "outcome": "inactive"},
      {"smiles": "c1ccc(CCNCc2ccc(-c3cccc(-c4nc5ccccc5[nH]4)c3)cc2)nc1", "outcome": "inactive"},
      {"smiles": "O=C(Nc1ccc(-c2cccc(-c3nc4ccccc4[nH]3)c2)cc1)Nc1ccsc1", "outcome": "inactive"},
      {"smiles": "COc1ccc2ncc(C#N)c(CCN3C[C@H](CNCc4ccccc4)[C@H](O)C3)c2n1", "outcome": "inactive"},
      {"smiles": "Oc1ccc2c(CNCCc3ccccc3)c(O)ccc2c1CNCCc1ccccc1", "outcome": "inactive"},
      {"smiles": "NC1=NC(c2ccccc2)N(OCc2ccccc2)C(N)=N1", "note": "(stereo not drawn)", "outcome": "inactive"},
      {"smiles": "O=C(Nc1ccc2c(c1)CCN2C1CCN(Cc2ccc(F)cc2Cl)C1)c1ccco1", "note": "(stereo not drawn)", "outcome": "inactive"}
    ]}
  ]
}
